Source: PubChem BioAssay AID485317 (Broad Institute, 2010)
Hit rate of the full screen: of about 290,000 compounds, about 11,000 (3.8%) were called active.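 How the source made its calls: active means mean replicate inhibition above about 79%, with every replicate also reaching it (limit read from the data); inconclusive means only one of the two criteria met; inactive means mean below limit and not every replicate reaching it.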 The entries come from a sample that favours actives as a whole.

target: FAD-linked sulfhydryl oxidase ALR (Homo sapiens) (UniProt P55789); assay: inhibitors of human ALR sulfhydryl oxidase, primary screen, biochemical, H2O2 detection, HRP-luminol luminescence, single point (AID 485317); details: purified ALR, DTT oxidation, active compounds read high, concentration not given here
Sequence (P55789 whole entry, looked up): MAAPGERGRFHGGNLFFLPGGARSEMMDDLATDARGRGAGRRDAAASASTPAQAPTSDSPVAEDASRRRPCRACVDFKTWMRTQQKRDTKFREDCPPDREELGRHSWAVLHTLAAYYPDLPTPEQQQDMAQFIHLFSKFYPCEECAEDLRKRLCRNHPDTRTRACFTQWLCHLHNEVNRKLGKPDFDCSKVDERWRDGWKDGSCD

inhibition, active:
CCN(CC)C(=O)CSC(Nc1cccc(F)c1)=C(C#N)C#N 98.8%, N#Cc1c(-c2ccccc2)nc(SCc2cccc(C(F)(F)F)c2)[nH]c1=O 86.8%, CCc1ccc(NC2Nc3cc(C)nn3S2)cc1 (configuration not stated) 97.5%, Cc1cc(O)ccc1NC1=CC(=O)CC(C)(C)C1 92.3%, CN1CCN(CCC(=O)N/N=C/C=C2\N(C)c3ccccc3C2(C)C)CC1 99%, Cc1cc(-c2n[nH]c(=S)n2-c2ccc(C)c(C)c2)no1 96%, CCn1c(SCC(=O)Nc2ccc(Br)cc2)nc2sc3c(c2c1=O)CCN(C)C3 99%, CCCCOc1ccc(CSC(=N)N)cc1[N+](=O)[O-] 99.9%, Cc1[nH]c2ccccc2c1C(=O)CSCC(=O)O 98.3%, Cc1ccccc1NC(=O)CNc1ccccc1N1CCCCC1 87.1%, OCC(O)CN(c1ccccc1)c1ccccc1 (configuration not stated) 99%, CCc1ccc2ncc(C(=O)c3ccccc3)c(N3CCOCC3)c2c1 97.1%, CCOc1cc(/C=N/NC(=O)CN2CCCCC2)ccc1O 98.9%, CCCCN(CC)CCCNC(=O)CS(=O)(=O)Cc1nc(-c2cccc(OC)c2)oc1C 98.8%, Cc1ccc(NC(=O)CSCC(=O)Nc2sccc2C#N)cc1 98.7%, COc1ccccc1C(=O)N1CCN=C1SCc1cccnc1 96.4%, C(=C\c1ccccc1)/CSc1nnc(-c2cccnc2)n1Cc1ccco1 87.9%, Oc1ccc(N=Cc2c(O)ccc3ccccc23)cc1 99.5%, COc1cc(/C=N/NC(=S)Nc2cccnc2)cc(OC)c1O 95%, CN1c2ccc([N+](=O)[O-])cc2C(C)(C)C12C=Cc1cc(C(=O)O)ccc1O2 (configuration not stated) 97.9%

inhibition, inactive:
COc1ccc(C(O)(C2CCCCC2)C(CN2CCCC2)c2ccccc2)cc1 (configuration not stated) -2.71%, O=C(c1ccc2ccccc2n1)N1CCN(c2ccccc2Cl)CC1 2.19%, Cc1ccc(S(=O)(=O)N2CCN(C(=O)c3ccccc3-c3nc4ccccc4s3)CC2)c(C)c1 -15.3%, CC(Sc1nncn1C)C(=O)NCCC1=CCCCC1 (configuration not stated) -2.34%, CC1=NN(C(=O)c2ccccc2Br)C(O)(c2cccnc2)C1 (configuration not stated) -2.8%, COc1ccccc1C(=O)NCC(=O)NCCSc1ccc(Br)cc1 -5.14%, CC(C)(C)c1ccc(C(=O)NCc2ccco2)cc1 1.34%, O=C(NCCc1ccc(C(F)(F)F)cc1)c1ccc2c(c1)OCO2 -2.72%, CSc1nnc(NC(=O)c2nc(S(=O)(=O)Cc3ccc(C)cc3)ncc2Cl)s1 8.89%, O=C(COC(=O)c1cccc(Cl)c1)NC(=O)NCc1ccccc1 -1.07%, CCN(CC(=O)Nc1ccccc1C(F)(F)F)C(=O)C1CCN(C(=O)Nc2ccccc2)CC1 8.41%, COc1ccc(NC(=O)CN2C(=O)CSC2=O)cc1 21.6%, Cc1nnc(SCC(=O)N2CCOCC2)[nH]c1=O 3.8%, COc1ccc(N2CCN(C(=O)CNC(=O)c3ccc(C(C)(C)C)cc3)CC2)cc1 -2.48%, O=C(COC(=O)c1ccc([N+](=O)[O-])o1)NC12CC3CC(CC(C3)C1)C2 -29.8%, COc1cc(-c2c(-c3ccc4c(c3)OCO4)noc2C)ccc1F 3.17%, COc1ccc(/C=N/NC(=O)c2cc(-c3cccc(C)c3)nc3ccccc23)cc1O 12.4%, COc1cnn(-c2ccc([N+](=O)[O-])cc2)c(=O)c1Cl 4%, CC1=NN(c2ccc(Cl)c(C(=O)O)c2)C(=O)/C1=C/c1ccc(-c2ccccc2[N+](=O)[O-])o1 71.4%, Cc1cc(SCc2c(F)cccc2Cl)nc(=O)[nH]1 35.2%, CC(=O)C(CC(=O)N1CCCC1)C(=O)Nc1ccc(Cl)cc1 (configuration not stated) 23.9%, CCOC(=O)c1c(C)[nH]c(C(=O)OCC(=O)c2ccc(OC)cc2OC)c1C -8.98%, Cc1cc(-c2nnc(SCC(=O)Nc3ccc(F)cc3)n2N)n[nH]1 -1.02%, Cc1[nH]c2ccccc2c1C(=O)C(C)Sc1nnc(C2CC2)o1 (configuration not stated) -3.37%, Cc1ccc2nc(C)cc(N/N=C/c3ccc(F)cc3)c2c1 68.2%, CCOC(=O)N1CCN(CC(=O)Nc2cc(C)nn2-c2nc3ccccc3s2)CC1 7.49%, CN(C)S(=O)(=O)c1cccc(NC(=O)COc2ccc3ccccc3c2)c1 -11.4%, CCCc1cc(-c2n[nH]c(=S)n2Cc2ccccc2)cs1 49.7%, CCOC(=O)c1cnc2nc(SCc3ccccc3Cl)[nH]n2c1=O 32.6%, O=C(CN1C(=O)NC2(CCCC2)C1=O)Nc1cc(C(F)(F)F)ccc1N1CCOCC1 -1.5%, CC(=O)c1c(C)[nH]c(C(=O)N2CCN(S(=O)(=O)c3ccc(F)c(F)c3)CC2)c1C -0.525%, O=S(=O)(c1ccc(SCc2ccccc2)nc1)N1CCCCCC1 -0.984%, C[C@H](CO)N1C[C@H](C)[C@@H](CN(C)S(=O)(=O)c2ccc(F)cc2)Oc2ccc(NC(=O)CCC(F)(F)F)cc2C1=O -3.84%, COc1cccc(NC(=O)CC(c2ccc(OC(C)C)cc2)c2ccccc2OC)c1 (configuration not stated) 1.22%, CCOc1cc2[nH]c(=S)n(Cc3ccc(C(=O)N4CCN(C)CC4)cc3)c(=O)c2cc1OCC -0.332%, COc1ccc2nc3n(c(=O)c2c1)-c1ccc(Cl)cc1C(=O)NC3Cc1ccccc1 (configuration not stated) -0.323%, Cc1ccc(N2C(=O)C3CC3C2=O)cc1 (configuration not stated) -2.01%, Cc1ccc(NC(=O)CSCC(=O)NC2CCCCC2)cc1 -3.3%, O=C(NCC1(N2CCCCC2)CCCCC1)c1ccc(NS(=O)(=O)c2ccc(F)cc2)cc1 7.5%, Cc1nc2ccccc2c(=O)n1NC(=O)c1ccccc1 -10.2%, CC(C)Oc1ccc(C(=O)NCC(=O)Nc2ccc3c(c2)CCC3)cc1 1.47%, COc1cccc(NC(=O)CCc2nnc3ccc(N4CCC(C)CC4)nn23)c1 -1.49%, Cc1ccc(C(=O)NC2CCCC(C)C2C)cc1S(=O)(=O)N1CCCCC1 (configuration not stated) -6.06%, CCCCCCCNC(=O)C1(CC2CC(c3cccc(Br)c3)=NO2)CCN(C(=O)c2cc(OCC)c(OCC)c(OCC)c2)CC1 (configuration not stated) -9.32%, Cc1cc(NC(=O)CSc2nc3ccccc3n2CC(C)C)no1 -5.8%, CCc1noc(C)c1C(=O)NNC(=O)c1ccc(F)cc1 0.314%, O=C(CSc1nnc(-c2ccncc2)o1)Nc1cccc(Cl)c1 6.76%, N#C/C(=C(/O)Cc1cccc2ccccc12)c1nc2ccccc2s1 4.12%, CC(NC(=O)c1cccc(S(=O)(=O)N2CCc3ccccc3C2)c1)c1ccco1 (configuration not stated) -3.35%, CCOc1ccc(-c2cc(C(=O)N/N=C/c3ccc(O)cc3)c3ccccc3n2)cc1 1.65%, NC(=O)C1CCN(C(=O)c2ccc3c(=O)n(Cc4cccc(Br)c4)c(=S)[nH]c3c2)CC1 1.47%, CC(=O)CC(CC(=O)NC1CCCCC1)c1ccccc1 (configuration not stated) -6.14%, COc1ccc(Cc2nnc(SCC(=O)Nc3ccc(C)c(Cl)c3)[nH]c2=O)cc1 -4.08%, Cc1cc(NC(=O)COc2ccc([N+](=O)[O-])cc2)no1 8.23%, O=C(COC(=O)c1ncc(Cl)c(Cl)c1Cl)NCc1ccccc1 -2.75%, Fc1ccccc1/C=N/Nc1cc(N2CCCCC2)ncn1 -6.88%, Cc1cc(C)c(S(=O)(=O)N2CCCC2CNC(=O)c2ccc3c(c2)OCO3)c(C)c1 (configuration not stated) 0.666%, Cc1cccc(C(=O)Nc2ccc3c(c2)C(=O)N(CC(C)C)C3=O)c1 -20.8%, Cc1ccc(F)cc1S(=O)(=O)Nc1cccc(C(=O)N2CCCC(C(N)=O)C2)c1 (configuration not stated) -5.56%, Cc1ccc(NC(=O)CN2CCC3(O)CCCCC3C2c2ccc3c(c2)OCO3)c(C)c1 (configuration not stated) 6.21%, CCOC(=O)c1[nH]c2ccc(OC)cc2c1NC(=O)CCN1CCN(Cc2ccccc2)CC1 24.1%, c1ccc2c(CNn3cnnc3)cccc2c1 -6.4%, Cc1ccc(S(=O)(=O)NCCNC(C)c2ccc(Br)cc2)cc1 (configuration not stated) -1.35%, CCn1c(-c2ccncc2)n[nH]c1=S 65.5%, COc1cccc(C2=CC(=O)C[C@H](c3ccc(OC)c(OC)c3)C2)c1 -2.35%, CC1(c2nnc(Cc3ccccc3)o2)CC(c2ccccc2F)=NO1 (configuration not stated) 1.62%, CCC(C)(C)NC(=O)C1c2ccccc2Oc2ccccc21 -6.09%, CCOC(=O)C1=C(COC(=O)[C@H](C)NS(=O)(=O)c2ccccc2F)NC(=O)NC1C (some centres not stated) -1.62%, COC(=O)c1ccc(CNC(=O)c2ccc(S(=O)(=O)N3CCCCCC3)cc2)cc1 -5.09%, CCc1ccc(OC(C)C(=O)Nc2ccc(S(=O)(=O)Nc3cc(C)on3)cc2)cc1 (configuration not stated) 9.12%, O=C(COc1ccccc1F)NNC(=O)c1cc(Br)ccc1Cl -9.96%, CCCCN(C(=O)CCNC(=O)NC12CC3CC(CC(C3)C1)C2)c1c(N)n(CCCC)c(=O)[nH]c1=O -9.44%
